Most compounds without a hit are left out; they make up all but 1.5% or so of the library.
MLLE-PAM2 inh – blocks PAM2 peptide binding to the PABP1 MLLE domain | P11940 | GST-MLLE / FITC-PAM2 fluorescence polarization | inhibition, % at 20 µM | 360,000 compounds, 0.36% hits; in the data active = inhibition above about 35%, passing the limit was not always enough;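 also: plate controls were DMSO wells with GST-MLLE for no effect and wells lacking GST-MLLE protein for full effect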
Target sequence (P11940 whole entry, looked up, the tested form may be a part): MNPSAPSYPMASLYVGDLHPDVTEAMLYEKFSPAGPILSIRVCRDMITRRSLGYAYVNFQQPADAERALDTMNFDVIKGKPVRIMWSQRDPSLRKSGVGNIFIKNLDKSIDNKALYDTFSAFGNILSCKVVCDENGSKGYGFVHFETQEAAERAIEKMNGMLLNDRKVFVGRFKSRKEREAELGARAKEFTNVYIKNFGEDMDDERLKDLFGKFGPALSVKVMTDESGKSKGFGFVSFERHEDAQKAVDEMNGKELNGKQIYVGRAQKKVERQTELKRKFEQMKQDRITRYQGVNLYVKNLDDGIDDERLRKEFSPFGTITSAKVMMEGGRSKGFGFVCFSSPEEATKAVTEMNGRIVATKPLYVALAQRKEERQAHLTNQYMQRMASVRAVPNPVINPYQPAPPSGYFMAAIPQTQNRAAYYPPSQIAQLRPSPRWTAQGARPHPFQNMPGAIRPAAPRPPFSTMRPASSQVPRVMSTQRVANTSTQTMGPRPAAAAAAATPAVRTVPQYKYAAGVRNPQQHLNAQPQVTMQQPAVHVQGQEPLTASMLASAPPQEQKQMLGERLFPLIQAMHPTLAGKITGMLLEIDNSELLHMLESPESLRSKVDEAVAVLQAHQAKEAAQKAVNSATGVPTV
eIF4E 4G PPI – eIF4E/eIF4G interaction inhibition in translation initiation; P63073+Q04637; AID 782; inhibition, % at 21.7 µM; TR-FRET eIF4E-eIF4GI(517-606) binding, 2 h; 220,000 compounds, 0.37% hits;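 active = inhibition above about 30%, limit read from the data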;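 also: 0% = full FRET control wells and 100% = background wells lacking eIF4GI fragment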
PABP FP inh – blocks human PABP binding to poly(A) RNA; calls only at 35 µM; P11940; fluorescence polarization; 290,000 compounds, 1% hits;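 also: calls also rest on retests at 20 µM and on dose response follow-up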
eIF4H inh – inhibitors of RNA binding by human eIF4H. Q15056. eIF4H fluorescence polarization binding assay. inhibition, % at 35 µM. 290,000 compounds, 0.94% hits. AID 2012;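 also: calls also rest on retests at 20 µM and on dose response follow-up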
* hit, by the source's call; i = inactive; ? = inconclusive; nt = no result given; + = active, no number; [ ] = another dose, or the depositor's remark. Unless noted, no rule for the calls is given here.

SMILES	MLLE-PAM2 inh	eIF4E 4G PPI	PABP FP inh	eIF4H inh
O=C(O)c1cccc(S(=O)(=O)Nc2ccc3c(c2)OCO3)c1	38*	5	i	7
O=C(Nc1ccccc1)c1sc(N2CCOCC2)nc1-c1ccccc1	-2	-2	+	+
C[C@@H]1CN([C@@H](C)CO)C(=O)c2cc(C#CC(C)(C)O)cnc2O[C@@H]1CN(C)C(=O)c1ccccc1F	8	nt	nt	nt
CCCC(C)(C)C(=O)N1CCC1(C)C(=O)Nc1cccc(OC)c1 (configuration not stated)	4	nt	nt	nt
CC(C)CNC(=S)N1CCC(C(=O)c2ccc(Cl)cc2)CC1	-104	nt	nt	nt
COCCNC(=O)/C(C#N)=C/c1cc(C)n(-c2ccc(C)cc2)c1C	-4	-3	i	13
O=C(N/N=C\c1ccc([N+](=O)[O-])o1)c1cncc(Br)c1	-2	-5	+	71*
O=C(CSc1nnc2c(n1)[nH]c1ccccc12)NCc1ccco1	43*	4	i	26
CN1C(=O)C2(c3ccccc31)C1CCCC=C1C(C#N)=C(N)C2(C#N)C#N (configuration not stated)	-8	-13	+	44*
CCc1nc2ccc(C(=O)Nc3ccc4c(c3)OCC(=O)N4)cn2c1N(C)C(=O)Cc1ccccc1	-3	nt	nt	nt
S=C(NCc1ccccn1)Nc1ccc(Br)cc1Cl	39*	-1	i	-4
O=C(NCCN1CCOCC1)c1cc2n(n1)C(C(F)(F)F)CC(c1ccc(F)cc1)N2 (configuration not stated)	8	3	i	-1
CCn1c(SCC(=O)Nc2ccc(OC)c(OC)c2)nnc1-c1ccco1	10	-1	i	-9
COc1cc2c(C#N)c(N3CCN(C)CC3)nc(N)c2c(N)n1	3	-8	+	105*
COc1ccc(NCc2ccc([N+](=O)[O-])s2)cc1	8	3	i	1
CCc1cc(=O)oc2cc(C)c(CN3CCCC(C)C3)c(O)c12 (configuration not stated)	5	8	+	63*
O=[N+]([O-])c1ccccc1CNc1ccc(F)c(Cl)c1	-3	-2	+	74
Cc1cc(C)n2nc(CNS(=O)(=O)c3ccc(C(C)(C)C)cc3)nc2n1	-13	nt	nt	nt
Cc1nn2c3c(cnc2c1-c1ccc(Cl)cc1)C(=O)CC(c1ccco1)C3 (configuration not stated)	-2	nt	+	61*
OC(c1ccc(Cl)c(F)c1)c1ncc(-c2cccc(C(F)(F)F)c2)[nH]1 (configuration not stated)	-9	nt	nt	nt
COc1cc(C2CC(=O)Oc3c2c(=O)n(C)c2ccccc32)cc(OC)c1OC (configuration not stated)	-9	2	i	-9
O=C(CSc1nc(Cc2ccccc2)nc2ccccc12)Nc1ccc2c(c1)OCCO2	38*	9	i	5
O=C(CSCC(=O)Nc1ccc2ccccc2c1)NCc1ccccc1	11	37*	i	-2
CC(NC(=O)CSc1n[nH]c(=O)[nH]c1=O)C1CC2CCC1C2 (configuration not stated)	-2	4	i	-8
CN1c2ccccc2N(C)C1(C)c1ccccc1	13	42*[fluorescence artefact?]	+	67*
SMILES	MLLE-PAM2 inh	eIF4E 4G PPI	PABP FP inh	eIF4H inh
C=CCNC(=S)N/N=C(\C)c1cccc(OC)c1	40*	1	i	-7
O=C(Oc1ccc2c(c1)OCO2)c1cc2c(s1)CCC2	0	0	+	98*
O=C(COc1ccc(Br)cc1)Nc1ccccc1C(=O)N1CCOCC1	1	nt	i	0
CCCCCCc1cc2cc(C(N)=O)c(=N)oc2cc1O	nt	-5	+	96*
CC(/C=C/c1ccco1)=N/NC(=O)c1ccccc1Cl	-7	-8	i	3
CC(C)Oc1ccc(C(=O)NC2(C(F)(F)F)N=C3SCCN3C2=O)cc1 (configuration not stated)	46*	0	i	-7
COc1ccc(Nc2nc(N)nc(CSc3nccn3C)n2)cc1	15	1	i	90*
CC1=CC2=NC(=O)/C(=C\c3cc(C)n(-c4ccccc4)c3C)C(=N)N2O1	0	80*[fluorescence artefact?]	i	30
COc1ccc(CC(N)c2csc(Nc3ccc(S(C)(=O)=O)cc3)n2)cc1 (configuration not stated)	9	nt	nt	nt
O=C(NCc1ccc(F)cc1)Nc1nnc([C@H]2C[C@H](O)[C@@H](CO)O2)s1	-7	nt	nt	nt
NC(=O)COC(=O)c1ccc(Cl)c(S(=O)(=O)N(Cc2ccccc2)c2ccc(Cl)cc2)c1	-1	3	i	-13
O=C(NCCCO)Nc1ccc2nc(-c3ccco3)c(-c3ccco3)nc2c1	nt	48*	?	?
CN1C(=O)c2cccc(NCCCCCCN3C(=O)c4ccccc4C3=O)c2C1=O	1	-1	i	23
Cc1ccc(NC(=S)N/N=C2/CCCCc3ccccc32)cc1	42*	-8	i	18
N#CC(=C=[N-])c1nc2ccccc2nc1-[n+]1cccc(NC(=O)c2ccccc2)c1	-6	14	i	22
O=C1NC(=Nc2ccc(O)cc2)S/C1=C/c1ccco1	-21	1	i	72
Cc1cc2cc(CNC(=O)c3cccs3)ccc2n1C	45*	4	i	8
Fc1ccc(NC(=S)Nc2ccc(Br)cc2)cc1	40*	-3	i	1
O=C(COc1ccc(S(=O)(=O)N2CCOCC2)cc1Cl)N1CCCC1	-4	nt	i	-12
Cn1c(=O)c2c(ncn2CC(=O)Nc2cccc(S(=O)(=O)Nc3ccccc3F)c2)n(C)c1=O	45*	0	i	-14
CCN1C(=O)[C@H]2[C@@H](c3ccc(SC4CCCCC4)cc3)N3CCCC[C@@]3(C(=O)OC)[C@H]2C1=O	4	nt	nt	nt
Clc1ccc(NCc2cccnc2)cc1	-17	nt	i	-4
CC1(C(=O)NS(=O)(=O)c2ccc(F)cc2F)CCN1C(=O)CC1CCCC1 (configuration not stated)	-10	nt	nt	nt
CCOc1ccccc1OCCC(=O)OCC(=O)c1ccc[nH]1	1	-1	+	59*
COc1ccc(CC(N)c2csc(NC(=O)c3cc(C(C)(C)C)nn3Cc3ccccc3)n2)cc1 (configuration not stated)	-29	nt	nt	nt
SMILES	MLLE-PAM2 inh	eIF4E 4G PPI	PABP FP inh	eIF4H inh
CC(=O)Nc1ccc(NC(=O)CC2Nc3cccc4cccc(c34)NC2=O)cc1 (configuration not stated)	25	nt	+	106*
Cc1cc(OCC(=O)OC(C)C(=O)NC2CC2)c(C(C)C)cc1Cl (configuration not stated)	-24	nt	nt	nt
O=C1C=CC(=O)N1c1ccccc1N1C(=O)C=CC1=O	44*	nt	nt	nt
CN1OC[C@@H]2CN(C(=O)CCc3ccccc3)[C@H](c3ccccc3Br)C[C@@H]21	-14	nt	nt	nt
Cc1cc(Br)cc(C)c1OCC(=O)NNC(=O)CCC(=O)NCc1ccccc1	-8	3	i	8
O=[N+]([O-])c1cc(Br)cc(C=Nc2ccc3c(c2)OCO3)c1O	-6	9	+	69*

Compound activity deposited in PubChem by several laboratories.
